Compound activity (PubChem BioAssay)
This is a sample that favours compounds with a hit; in the whole collection about 2.2% have one here.
ADAM17 inh – inhibits human ADAM17 | P78536 | recombinant ADAM17, EDANS/DABCYL FRET peptide cleavage | inhibition, % at 6.95 µM | 370,000 compounds, 0.83% hits | AID 720648;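 active = inhibition above the mean of compounds lying between control limits plus 3 SD, set per campaign, cut at about 8.5% in these data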;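 note: 0% = DMSO-only wells as the low control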
GC-B act – GC-B (human) receptor activation; P20594; HEK293-GC-B cells, CNP EC30, cGMP TR-FRET; 0% at EC30 CNP, 100% saturating CNP; activation, % at 10 µM; 370,000 compounds, 0.11% hits;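 active = activation at 10 µM reaching about 35% in either raw or pattern-adjusted values, limit read from the data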
GC-A act – GC-A (human) enzyme activation | HEK293 GC-A cells, cGMP TR-FRET, EC30 ANP; 0% at EC30 ANP, 100% saturating ANP | P16066 | 370,000 compounds, 0.14% hits | activation, % at 10 µM | AID 1671463; in the data active = activation above about 40%
ADAM10 inh – ADAM10 inhibition, QFRET primary screen; O14672; inhibition, % at 7 µM; AID 720582; 370,000 compounds, 0.62% hits; recombinant ADAM10, EDANS/DABCYL FRET peptide cleavage, 3 h;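 active = inhibition above a per-campaign cutoff equal to the mean of compounds falling between control-based bounds plus 3 SD, cut at about 20% in these data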;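 note: 0% = DMSO wells while the 100% control is not disclosed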
Target sequence (O14672 214-748 limits assumed): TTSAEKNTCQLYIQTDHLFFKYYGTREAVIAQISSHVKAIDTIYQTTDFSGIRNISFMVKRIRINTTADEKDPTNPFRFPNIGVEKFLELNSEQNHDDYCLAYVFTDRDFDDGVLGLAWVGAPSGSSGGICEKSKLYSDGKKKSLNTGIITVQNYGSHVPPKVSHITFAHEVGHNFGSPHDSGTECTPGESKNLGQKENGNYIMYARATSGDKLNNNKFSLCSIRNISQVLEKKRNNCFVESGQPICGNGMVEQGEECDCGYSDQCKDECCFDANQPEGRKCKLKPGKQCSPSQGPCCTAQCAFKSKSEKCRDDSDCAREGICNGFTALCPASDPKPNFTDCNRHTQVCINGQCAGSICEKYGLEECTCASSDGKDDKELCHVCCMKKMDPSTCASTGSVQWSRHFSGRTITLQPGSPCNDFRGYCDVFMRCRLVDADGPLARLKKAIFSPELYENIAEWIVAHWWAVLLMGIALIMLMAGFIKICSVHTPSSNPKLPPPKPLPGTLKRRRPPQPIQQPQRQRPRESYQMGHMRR
proKLK7 act – activates the human kallikrein-7 zymogen; purified proKLK7, EDANS-DABCYL substrate fluorescence; 100% is mature enzyme control, 0% vehicle; activation, % at 7 µM; AID 652039; 370,000 compounds, 0.9% hits; P49862;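 active = activation above the mean of all tested compounds plus 3 SD, computed per campaign excluding outliers beyond control limits, cut at about 13% in these data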
ADAM10 confirm – confirmation of inhibitors of human ADAM10; shares compounds with ADAM10 inh; ADAM10 QFRET peptide cleavage, EDANS fluorescence; inhibition, % at 6.95 µM; 2,100 compounds, 1% hits;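 active = inhibition above about 20% chosen separately for each screening run, limit read from the data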;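 note: 0% = DMSO wells and 100% = marimastat wells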
ADAM17 ctr – ADAM17 inhibition, counter-screen for ADAM10 exosite hits; shares compounds with ADAM10 inh; inhibition, % at 6.95 µM; 2,100 compounds, 0.5% hits; ADAM17 QFRET peptide cleavage, EDANS fluorescence; AID 743214;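 active = mean triplicate inhibition above the solvent-only control wells' mean plus 3 SD, cut at about 12% in these data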;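 note: 0% = DMSO wells and 100% = marimastat wells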
ADAM10 ctr – inhibits human ADAM10 in ADAM17 exosite counter-screen. shares compounds with ADAM17 inh. recombinant ADAM10, EDANS/DABCYL FRET peptide cleavage, 3 h. inhibition, % at 6.95 µM. 2,900 compounds, 47% hits;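 active = mean inhibition over the triplicate runs exceeds the activity threshold set in the earlier primary screen, cut at about 20% in these data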;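 note: 0% = DMSO wells and 100% = marimastat wells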
ADAM17 confirm – confirmation of inhibitors of human ADAM17. AID 743257. shares compounds with ADAM17 inh. 2,900 compounds, 65% hits. recombinant ADAM17, EDANS/DABCYL QFRET peptide cleavage. inhibition, % at 6.95 µM;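 active = mean inhibition across replicates above the hit cutoff set in the primary screen, cut at about 8.5% in these data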;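 note: 0% = DMSO wells and 100% = marimastat wells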
* hit, by the source's call; · = no result shown.

SMILES	ADAM17 inh	GC-B act	GC-A act	ADAM10 inh	proKLK7 act	ADAM10 confirm	ADAM17 ctr	ADAM10 ctr	ADAM17 confirm
COc1ccc(S(=O)(=O)n2nc(-c3ccc(Cl)cc3)cc2N)cc1	9.0*	-6	0	21*	0	3	1	15	8.9*
N#CC1=C(N)NC(SCC(=O)Nc2ccc(Br)cc2)=C(C#N)C12CCCCC2	11*	1	-4	22*	0	3	2	30*	20*
COc1cc(/C=N/NC(=O)COc2ccc(C)cc2)ccc1OC(=O)c1cccs1	7	5	1	18	0	·	·	·	·
COC(=O)C1CN(CCc2ccccc2)CCS(=O)(=O)N1Cc1ccccc1 (stereo not given)	-4	-3	0	-7	-1	·	·	·	·
COc1ccc(-c2cc(-c3nnc(SCC(=O)Nc4ccccc4-c4ccccc4)n3N)[nH]n2)cc1	2	6	2	6	1	·	·	·	·
C=CCC[C@@H](Cc1ccc(F)cc1)C(=O)OC[C@H](Cc1c[nH]c2ccccc12)NC(=O)[C@H](CC=C)CC(=O)N(CCO)Cc1ccccc1	12*	4	-7	21*	0	11	3	55*	27*
Cc1c(O)ccc(C(=O)COc2ccccc2F)c1O	12*	-1	1	22*	-1	1	0	27*	12*
Cc1ccc(OCC(=O)NNC(=O)C2CCN(c3ncnc4sc(C)c(C)c34)CC2)cc1	-2	-6	-11	3	0	·	·	·	·
C=CC[C@H](CC(=O)N(CCO)Cc1ccccc1)C(=O)N[C@H](COC(=O)[C@@H](CC=C)CC(=O)OC(C)(C)C)Cc1c[nH]c2ccccc12	13*	-3	-8	26*	1	4	1	45*	22*
O=C(c1cccc(F)c1)N1CCCC(c2nc(-c3cccs3)no2)C1 (stereo not given)	3	2	-3	-11	0	·	·	·	·
COc1cc(NC(=O)CN2C(=O)C(c3ccccc3)=NC23CCCCCC3)cc(OC)c1	8.7*	8	0	30*	0	2	1	6	5
CCOc1cc(C(c2c(C)[nH][nH]c2=O)c2c(C)[nH][nH]c2=O)ccc1OC(=O)c1cccc([N+](=O)[O-])c1	24*	5	1	27*	0	4	1	12	7
COc1ccc(CN(CCC(c2ccc(F)cc2)C2CCOC(C)(C)C2)C(=O)c2ccco2)cc1 (stereo not given)	14*	-10	-17	22*	1	5	2	25*	15*
O=C(COC(=O)c1ccc(Cl)c(S(=O)(=O)N2CCCCCC2)c1)Nc1ccccc1	10*	4	3	20*	0	12	3	49*	27*
COc1ccc(NC(=O)c2cc3ccccc3cc2OC)cc1	-1	-3	-1	0	-5	·	·	·	·
S=c1[nH]nc(-c2cc(-c3ccccc3)n[nH]2)n1N=Cc1c[nH]c2ccccc12	4	-12	-4	7	0	·	·	·	·
CC(C)(C)OC(=O)[C@H](Cc1ccccc1)NC(=O)c1nc[nH]c1C(=O)N[C@@H](Cc1ccccc1)C(=O)OC(C)(C)C	-1	5	-3	2	0	·	·	·	·
O=C(OCc1cn(Cc2ccc(F)c(F)c2)nn1)N1CCOCC1	-6	-2	-2	-11	0	·	·	·	·
COc1ccc(CNc2nc(-c3ccccc3)nc3ccccc23)cc1OC	13*	6	6	22*	0	7	3	24*	17*
FC(F)(F)c1ccccc1NC(=S)OC1CCC12CCC(c1ccccc1)CC2 (stereo not given)	-3	1	2	-8	1	·	·	·	·
Cc1cccc(NC(=O)c2ccc(NS(=O)(=O)c3cccc4cccnc34)cc2)c1	13*	-28	-46	24*	0	4	1	24*	15*
Cc1ccc(S(=O)(=O)c2cccc(S(=O)(=O)N3CCCC3)c2)cc1S(=O)(=O)N1CCCC1	17*	3	-1	29*	1	-1	0	17	8
Cc1coc2cc3oc(=O)c(Cc4ccccc4)c(C)c3cc12	-33	-4	-2	-120	-6	·	·	·	·
COCCCN1C(=O)[C@H](CC(=O)N2CCN(C(=O)C3CC3)CC2)[C@]2(C(=O)OC)CCCCC=C12	0	8	-1	1	0	·	·	·	·
CC1(C)CC(=O)N(CC(=O)N2CCN(c3cccc(C(F)(F)F)c3)CC2)c2ccccc2S1(=O)=O	-3	-5	4	-10	0	·	·	·	·
SMILES	ADAM17 inh	GC-B act	GC-A act	ADAM10 inh	proKLK7 act	ADAM10 confirm	ADAM17 ctr	ADAM10 ctr	ADAM17 confirm
CCc1ccc(/C=C/C(=O)NC2=NCCS2)cc1	-1	-8	-1	9	·	·	·	·	·
COc1cccc(CN(C(=O)Cc2c[nH]c3ccccc23)C(C(=O)NC2CCCCC2)c2ccc(C)o2)c1 (stereo not given)	11*	-12	-13	22*	0	10	3	33*	16*
CCCCCCCCNS(=O)(=O)/C=C/c1ccccc1CNC(=O)OC(C)(C)C	11*	-4	-2	21*	0	12	3	31*	15*
CCC(=O)N(Cc1ccco1)c1nc(C(=O)Nc2ccc(Cl)cc2)c(C)s1	11*	6	1	22*	1	11	3	32*	17*
O=C1[C@H]2[C@@H](c3ccc(C(F)(F)F)cc3)N[C@]3(CCCN(Cc4ccc(C(F)(F)F)cc4)C3=O)[C@H]2C(=O)N1Cc1ccccc1	13*	-5	-3	31*	0	3	1	41*	24*
CCOc1cc(S(=O)(=O)Nc2cc(C)cc(C)c2)ccc1Cl	20*	47*	-3	36*	0	3	1	27*	15*
